Laboratory results reported in article PMC4336329 (PLoS ONE, 2015).
About 14,000 (4.5%) of roughly 310,000 compounds showed an effect of 50% or more. The effect is printed as a negative number. Shown is part of a subset that was picked to be rich in strong results.

molecular target: human ether-à-go-go-related gene (hERG) potassium channel (human, UniProt Q12809); assay: primary screen, population patch clamp on CHO cells stably expressing hERG; higher = less effect of the substance
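Further: peak tail current of the secondary pulse compared with the same well before compound.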

Sequence of human ether-à-go-go-related gene (hERG) potassium channel (Q12809 whole entry, looked up): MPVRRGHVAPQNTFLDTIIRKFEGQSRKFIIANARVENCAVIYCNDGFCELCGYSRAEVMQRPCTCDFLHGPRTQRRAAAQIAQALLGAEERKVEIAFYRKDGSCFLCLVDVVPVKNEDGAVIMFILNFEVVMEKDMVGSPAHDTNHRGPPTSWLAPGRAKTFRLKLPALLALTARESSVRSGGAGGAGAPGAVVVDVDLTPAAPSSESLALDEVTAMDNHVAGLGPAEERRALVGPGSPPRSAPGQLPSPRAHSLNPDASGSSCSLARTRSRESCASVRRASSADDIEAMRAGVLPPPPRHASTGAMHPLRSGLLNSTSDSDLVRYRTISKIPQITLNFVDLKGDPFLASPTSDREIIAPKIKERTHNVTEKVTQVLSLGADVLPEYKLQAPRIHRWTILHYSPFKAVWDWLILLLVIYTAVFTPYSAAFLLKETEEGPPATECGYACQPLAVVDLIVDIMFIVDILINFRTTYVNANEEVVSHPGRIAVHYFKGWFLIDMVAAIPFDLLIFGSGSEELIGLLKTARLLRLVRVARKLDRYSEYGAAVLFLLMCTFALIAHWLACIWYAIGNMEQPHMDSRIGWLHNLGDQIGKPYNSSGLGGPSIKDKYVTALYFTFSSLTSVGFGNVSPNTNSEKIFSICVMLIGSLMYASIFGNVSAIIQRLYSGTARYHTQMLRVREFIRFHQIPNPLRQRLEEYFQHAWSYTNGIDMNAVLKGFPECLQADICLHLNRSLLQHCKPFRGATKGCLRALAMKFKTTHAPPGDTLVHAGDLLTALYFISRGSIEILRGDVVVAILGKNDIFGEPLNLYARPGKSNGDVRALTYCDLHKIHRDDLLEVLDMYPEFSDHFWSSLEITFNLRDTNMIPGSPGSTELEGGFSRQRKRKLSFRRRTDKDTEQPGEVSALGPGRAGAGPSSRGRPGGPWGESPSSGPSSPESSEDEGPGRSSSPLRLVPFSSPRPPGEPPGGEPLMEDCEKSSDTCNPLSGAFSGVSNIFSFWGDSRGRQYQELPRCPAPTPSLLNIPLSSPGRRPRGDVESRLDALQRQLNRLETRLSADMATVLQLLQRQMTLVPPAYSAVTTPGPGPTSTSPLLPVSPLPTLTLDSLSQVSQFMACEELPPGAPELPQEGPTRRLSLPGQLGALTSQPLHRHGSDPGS

Structure (SMILES) | hERG current change (%, negative = inhibition) at 10uM [%]
O=C(C1CC1)N1CCc2cc(S(=O)(=O)NCC3COc4ccccc4O3)ccc21 (stereo not shown) | 6.27
COc1ccc(CNC(=O)COC(=O)c2ccc(C)c(S(=O)(=O)N3CCOCC3)c2)cc1OC | 6.13
Cn1c(SCC2CCCO2)nnc1-c1cccc([N+](=O)[O-])c1 (stereo not shown) | 8.76
COc1ccc(C(=O)NC2CCN(C(=S)Nc3ccccc3)CC2)cc1 | 12.7
CC(=O)c1ccc(N(C(=O)Cn2nnc3ccccc32)C(C(=O)NCc2ccccc2)c2ccccn2)cc1 (stereo not shown) | -73.2
CCOC(=O)C1(CCOc2ccccc2)CCN(Cc2nccn2CC)CC1 | -58.2
CCOC(=O)Nc1ccc(C(=O)/C=C/c2ccccc2)cc1 | -7.78
S=c1[nH]nc(-c2ccc(Br)cc2)n1-c1ccc(Br)cc1 | 12.2
Cc1cc(C)nc(-n2nc(C)c3c(C(F)F)cc(C)nc32)n1 | 15.3
O=C(Nc1ccccc1)NC1CCN(Cc2nnnn2C2CCCCC2)CC1 | -29.2
Cc1ccc(C(O)CN2C3=NCCCN3c3ccccc32)cc1.Cl (stereo not shown) | -67.4
Cc1cccc(N2CCc3c2nc2ccccc2c3N)c1.Cl | -61.9
COCCCNC(=O)c1ccc(-n2nc(C(F)(F)F)cc2-c2cccs2)cc1 | -30.6
O=[N+]([O-])c1ccc(CN2CCN(c3ccc(Cl)cc3)CC2)o1 | -2.29
Cc1ccc(CNC(=O)c2ccccc2NC(=O)CN2CCN(C)CC2)cc1 | -59.2
CNC(=O)c1c2c(nc3ccc(Br)cc13)CCCC2 | 1.9
Cn1c(=O)n(CCCOc2ccc(Br)cc2)c2ccccc21 | -3.96
COc1ccc(-c2cn(-c3ccc(Br)cc3)c3[n+]2CCS3)cc1.[Br-] | -66.7
CCN1CCN(C(=O)c2sc3nc(C)nc(N4CCC(C)CC4)c3c2C)CC1 | -8.16
O=C(NCCN1CCN(c2ccccc2Cl)CC1)Nc1ccccc1 | -34.1
Nc1nc2ccccc2n1CCOc1ccc(Br)cc1 | -61.2
COc1ccccc1CCNC(=O)CCn1c(=O)c2cccn2c2ccc(F)cc21 | 5.9
O=P(c1ccccc1)(c1ccccc1)c1nc(-c2ccccc2)oc1N1CCOCC1 | -20.5

Structure (SMILES) | hERG current change (%, negative = inhibition) at 10uM [%]
O=C(Cn1c(=O)n(Cc2ccco2)c(=O)c2c3c(sc21)CCCCC3)Nc1ccccc1 | 6.54
CCOC(=O)C1CCCN(C(=O)c2cc(CN3C(=O)c4ccccc4C3=O)ccc2OC)C1 (stereo not shown) | -9.55
O=C(O)c1ccccc1N/N=C/c1cc(Br)cc(Br)c1O | 11.6
S=C(Nc1ccccn1)NC1CCCC1 | -17.6
CCOC(=O)C1(C)NC(c2ccco2)C2C(=O)N(C)C(=O)C21 (stereo not shown) | 13.6
CCCCS(=O)CC(COc1ccc(Cl)cc1)OC(=O)c1ccccc1 (stereo not shown) | -56.3
Cc1ccc(S(=O)(=O)N2[C@@H](c3ccc(Cl)cc3)C(C(=O)O)=CC[C@H]2c2ccc(Cl)c(Cl)c2)cc1 | 11.1
CCN1CCN(CCc2nc3cc(NC(=O)COc4ccc(Cl)cc4)ccc3n2C)CC1 | -67.6
Cc1cc(Cl)c2oc(C(=O)N3CCN(C(=O)c4ccco4)CC3)c(C)c2c1 | -53.9
CC(C)=CCC(C)(C)C1OCCN1C(=O)c1ccccc1 (stereo not shown) | -18.7
O=C(Nc1ccccc1N1CCCC1)c1ccc2c(c1)OCO2 | -3.23
Cn1c(SCc2cc(=O)n3cc(Br)ccc3n2)nnc1C1COc2ccccc2O1 (stereo not shown) | -72
COc1ccccc1CNC(=O)C1CCC(=O)N(CCCc2ccccc2)C1 (stereo not shown) | -9.31
CN(c1ccc(Cl)cc1)c1cc(=O)n(C)c2ccccc12 | -51.8
CC(NC(=O)COC(=O)Cc1ccsc1)C1CC2CCC1C2 (stereo not shown) | -12.1
CCOC(=O)N1CCC(NC(=O)CS(=O)Cc2nc(-c3ccc(C)cc3)oc2C)CC1 (stereo not shown) | -2.4
Cc1ccc(CCNC(=O)C2CCCN(C(=O)N(C)C)C2)cc1 (stereo not shown) | 8.01
O=C(Cc1ccc(F)cc1)N1CCN(c2ccc([N+](=O)[O-])cc2)CC1 | -69.5
Cc1cccc(CN2CCC(C(=O)Nc3cccc(-c4cscn4)c3)CC2)n1 | -48.2
O=C(NC(Cc1ccccc1)c1ccc2c(c1)OCCCO2)c1ccc(F)cc1 (stereo not shown) | 8.05
CC1CCCCN1C(=O)c1cccc(NC2=C(Cl)C(=O)N(Cc3ccccc3)C2=O)c1 (stereo not shown) | -15.8
CCCCc1nc2ccccc2n1CC(=O)NN | 16.3
CCc1cc2c(NCCO)ncnc2s1 | 14.3

Structure (SMILES) | hERG current change (%, negative = inhibition) at 10uM [%]
CCOC(=O)c1c(-c2ccc(OC)cc2)oc2ccc(OC(=O)N(C)C)cc12 | 10.1
OCCN1CCOCCOc2ccccc2OCCOCC1 | 1.57
CC(C#N)(NC(=O)CN1CCN(S(=O)(=O)c2ccccc2C#N)CC1)C1CC1 (stereo not shown) | 2.51
Fc1cc(Br)ccc1NC(=S)NCCc1ccccc1 | -1.43
CCCN1CNC(=S)N(c2cccc(C)c2)C1 | 17
CCN1CCN(c2cc(C)nc(-c3ccccc3O)n2)CC1 | -58.9
O=C(Nc1ncc2c(n1)CC(c1ccccc1)CC2=O)c1ccco1 (stereo not shown) | -21.9
COc1cc(NC(=O)Cc2ccccc2)ccc1NC(=O)c1ccco1 | 18.5
Cn1c(SCC(N)=O)nnc1-c1ccc(S(=O)(=O)N2CCCC2)cc1 | 4.87
Cc1ccc(NC(=O)c2ccc(N3CCCC3=O)cc2)cc1S(=O)(=O)N1CCCCC1 | -3.33
CCOC(=O)c1c(-c2ccc(C)o2)csc1NC(=O)COC(=O)c1cccs1 | -12
Cc1occc1C(=O)N1CCCC(Nc2ccc(F)cc2)C1 (stereo not shown) | -3.68
CCOc1ccc(OCCN(C)Cc2ccccc2)cc1.O=C(O)C(=O)O | -45.8
COC(=O)c1ccc(S(=O)(=O)NCc2ccco2)o1 | 6.1
c1ccc(-c2cn(C[C@H]3CC[C@H](Cn4cc(-c5ccccn5)nn4)O3)nn2)nc1 | -9.3
CCOC(=O)c1cc(CC)sc1NC(=O)CN1CCN(C(=O)C2CCCO2)CC1 (stereo not shown) | -65.9
CCOC(=O)C1=C(N)OC2=C(C(=O)CC(C)(C)C2)C1c1ccc(C)s1 (stereo not shown) | -42.3
CCN(CC)c1ccc(NC(=O)CSc2ccsc2[N+](=O)[O-])c(C)c1 | 5.74
CC(Oc1ccc(-c2ccccc2)c(F)c1)c1ccn(S(=O)(=O)c2ccc(F)cc2)n1 (stereo not shown) | 16
Cc1cc(C)cc(NC(=O)c2cnn(-c3ccccc3)c2C2CCNCC2)c1.Cl | -19.7
COc1cc(/C=C/CN2CCN(Cc3ccc(C)o3)C(CCO)C2)ccc1O (stereo not shown) | -6.62
Cc1cc2oc(C(=O)Nc3c(C)n(C)n(-c4ccccc4)c3=O)c(C)c2cc1C | -24
Cc1ccccc1Cn1c(=O)n(Cc2ccco2)c(=O)c2ccccc21 | 2.24

Structure (SMILES) | hERG current change (%, negative = inhibition) at 10uM [%]
Cc1ccc(CN(C)C(=O)C2CCC(=O)N(C3CCCCCC3)C2)cc1 (stereo not shown) | 7.71
COc1ccc(NC(=S)N(CCCN2CCOCC2)C(C)c2cc3ccccc3o2)cc1 (stereo not shown) | -78.4
Cc1ccc(CN2CCN(Cc3cccn3-c3ccc(Cl)cn3)CC2CCO)o1 (stereo not shown) | -23.3
CC1(C)CC(=O)c2c(O)cc(OCc3ccc([N+](=O)[O-])cc3)cc2O1 | 15.1
C=C1C(=O)C=C2CN(C(=O)c3ccccc3)[C@@](Cc3ccc(F)cc3)(C(=O)OC)[C@@H]12 | -3.22
CCCCN(C)Cc1c(C)[nH]c2ccc(OCC)cc2c1=O | -39.9
CCOc1ccc(C(=O)Nc2ccc(N3CCN(C(C)=O)CC3)cc2)cc1[N+](=O)[O-] | -45.5
COc1cc(C2C(=O)N(C3CCCC3)CC(=O)N2Cc2ccco2)ccc1OC(C)C (stereo not shown) | -27.6
O=C(O)c1ccccc1C(=O)NC1CCN(c2nccc(C(F)(F)F)n2)CC1 | 9.16
COc1ccc2cc(C(c3nnnn3Cc3ccc(F)cc3)N3CCCCCC3)c(=O)[nH]c2c1 (stereo not shown) | -23.3
CCC(CC)C(=O)Nc1c(C(=O)N2CCN(c3ccccc3)CC2)oc2ccccc12 | 3.17
O=C(NCCc1nc2ccccc2[nH]1)/C(=C/c1ccco1)NC(=O)c1ccco1 | -17.3
CC(=O)N1c2ccc(S(=O)(=O)N3CCC(C(=O)Nc4cc(C)cc(C)c4)CC3)cc2CC1C (stereo not shown) | 2
CCCCn1c(N)c(C(=O)NCCN2CCOCC2)c2nc3ccccc3nc21 | -64.1
CCOC(=O)c1c(C)[nH]c(C)c1S(=O)(=O)N(C)CC(=O)Nc1cc(C)ccc1OC | -24.7
CC(=O)Oc1ccc(/C=N/NC(=O)c2ccc(N(C)S(=O)(=O)c3ccccc3)cc2)cc1 | 12.8
Cc1cc(Nc2ccc3c(c2)OCCO3)c2cc(Cl)ccc2n1.Cl | -52.6
CCCNC(=O)C/C(C)=N/NC(=O)C(=O)Nc1ccccn1 | 29.4
CC(C)N(C(=O)CSc1nc2ccccc2n1Cc1ccc(F)cc1)C(C)C | -27.3
CC(=O)c1ccc(N2C(=NC(=O)COc3ccccc3)SC3CS(=O)(=O)CC32)cc1 (stereo not shown) | -3.89
Cn1nccc1C(=O)N1CCCC(C(=O)c2ccc(C(F)(F)F)cc2)C1 (stereo not shown) | 6.14
Cc1ccc(S(=O)(=O)N2CCCC(C)C2)cc1 (stereo not shown) | 12.9
